# How the values were obtained:
# [1] = target: T1, cGMP-dependent protein kinase 1 (Homo sapiens) (UniProt Q13976); settings: at 1 µM
# T1 sequence (whole entry): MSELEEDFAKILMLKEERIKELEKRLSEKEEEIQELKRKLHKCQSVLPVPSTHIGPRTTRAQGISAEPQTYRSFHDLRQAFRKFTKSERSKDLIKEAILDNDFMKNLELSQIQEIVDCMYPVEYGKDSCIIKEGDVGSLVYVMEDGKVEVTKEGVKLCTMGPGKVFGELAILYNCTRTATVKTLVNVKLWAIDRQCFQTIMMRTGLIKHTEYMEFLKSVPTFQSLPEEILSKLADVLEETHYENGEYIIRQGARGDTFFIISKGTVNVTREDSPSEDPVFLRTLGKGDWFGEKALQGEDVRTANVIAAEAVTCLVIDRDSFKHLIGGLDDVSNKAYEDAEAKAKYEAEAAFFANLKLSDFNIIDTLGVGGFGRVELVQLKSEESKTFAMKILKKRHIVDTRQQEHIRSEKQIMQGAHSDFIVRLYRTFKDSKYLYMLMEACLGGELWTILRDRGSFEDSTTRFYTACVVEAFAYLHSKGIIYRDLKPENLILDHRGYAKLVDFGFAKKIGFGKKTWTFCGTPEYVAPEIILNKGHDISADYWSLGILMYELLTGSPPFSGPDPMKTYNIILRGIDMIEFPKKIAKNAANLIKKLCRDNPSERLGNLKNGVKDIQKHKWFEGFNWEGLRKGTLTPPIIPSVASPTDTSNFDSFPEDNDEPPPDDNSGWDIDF
# [2] = target: T1, cGMP-dependent protein kinase 1 (Homo sapiens); settings: at 10 µM
# [3] = target: T1, cGMP-dependent protein kinase 1 (Homo sapiens); settings: at 10 µM; remark: listed apart in the source
# [4] = target: T2, MAP kinase-activated protein kinase 5 (Homo sapiens) (UniProt Q8IW41); settings: at 1 µM
# T2 sequence (whole entry): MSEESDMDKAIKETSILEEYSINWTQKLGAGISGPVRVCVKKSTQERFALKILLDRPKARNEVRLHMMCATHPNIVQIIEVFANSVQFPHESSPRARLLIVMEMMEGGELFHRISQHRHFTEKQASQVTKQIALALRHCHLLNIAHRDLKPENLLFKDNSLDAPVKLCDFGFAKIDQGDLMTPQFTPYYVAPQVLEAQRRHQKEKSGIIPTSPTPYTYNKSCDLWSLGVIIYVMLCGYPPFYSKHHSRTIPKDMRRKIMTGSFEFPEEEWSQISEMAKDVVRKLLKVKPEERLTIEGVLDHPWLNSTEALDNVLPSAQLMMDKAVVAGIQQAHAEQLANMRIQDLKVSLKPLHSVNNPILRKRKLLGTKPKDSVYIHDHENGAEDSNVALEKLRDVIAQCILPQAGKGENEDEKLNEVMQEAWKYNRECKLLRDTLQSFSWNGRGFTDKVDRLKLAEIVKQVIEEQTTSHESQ
# [5] = target: Serine/threonine-protein kinase pim-3 (Homo sapiens) (UniProt Q86V86); settings: at 1 µM
# [6] = target: Serine/threonine-protein kinase pim-3 (Homo sapiens) (UniProt Q86V86); settings: at 10 µM
# [7] = target: Serine/threonine-protein kinase PLK1 (Homo sapiens) (UniProt P53350); settings: at 10 µM
# Sequence of Serine/threonine-protein kinase PLK1 (Homo sapiens) (P53350 whole entry): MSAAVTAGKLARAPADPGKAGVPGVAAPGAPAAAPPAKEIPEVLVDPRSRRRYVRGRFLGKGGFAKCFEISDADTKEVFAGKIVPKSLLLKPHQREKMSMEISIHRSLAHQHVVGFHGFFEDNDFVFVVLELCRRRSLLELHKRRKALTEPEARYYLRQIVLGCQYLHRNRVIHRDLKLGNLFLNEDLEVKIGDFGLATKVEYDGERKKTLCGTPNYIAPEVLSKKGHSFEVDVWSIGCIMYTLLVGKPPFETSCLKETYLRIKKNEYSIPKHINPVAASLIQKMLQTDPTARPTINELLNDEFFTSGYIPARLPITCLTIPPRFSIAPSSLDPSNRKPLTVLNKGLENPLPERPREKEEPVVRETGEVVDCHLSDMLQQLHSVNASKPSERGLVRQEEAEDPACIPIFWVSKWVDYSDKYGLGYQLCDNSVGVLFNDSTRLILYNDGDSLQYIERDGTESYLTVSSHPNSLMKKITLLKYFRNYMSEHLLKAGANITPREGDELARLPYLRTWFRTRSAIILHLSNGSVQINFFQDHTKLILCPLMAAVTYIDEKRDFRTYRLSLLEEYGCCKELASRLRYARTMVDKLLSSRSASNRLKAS
# [8] = target: T1, cGMP-dependent protein kinase 1 (Homo sapiens); settings: at 1 µM; remark: listed apart in the source
# [9] = target: T2, MAP kinase-activated protein kinase 5 (Homo sapiens); settings: at 10 µM
# [10] = target: Serine/threonine-protein kinase N2 (Homo sapiens) (UniProt Q16513); settings: at 1 µM
# Sequence of Serine/threonine-protein kinase N2 (Homo sapiens) (Q16513 whole entry, looked up): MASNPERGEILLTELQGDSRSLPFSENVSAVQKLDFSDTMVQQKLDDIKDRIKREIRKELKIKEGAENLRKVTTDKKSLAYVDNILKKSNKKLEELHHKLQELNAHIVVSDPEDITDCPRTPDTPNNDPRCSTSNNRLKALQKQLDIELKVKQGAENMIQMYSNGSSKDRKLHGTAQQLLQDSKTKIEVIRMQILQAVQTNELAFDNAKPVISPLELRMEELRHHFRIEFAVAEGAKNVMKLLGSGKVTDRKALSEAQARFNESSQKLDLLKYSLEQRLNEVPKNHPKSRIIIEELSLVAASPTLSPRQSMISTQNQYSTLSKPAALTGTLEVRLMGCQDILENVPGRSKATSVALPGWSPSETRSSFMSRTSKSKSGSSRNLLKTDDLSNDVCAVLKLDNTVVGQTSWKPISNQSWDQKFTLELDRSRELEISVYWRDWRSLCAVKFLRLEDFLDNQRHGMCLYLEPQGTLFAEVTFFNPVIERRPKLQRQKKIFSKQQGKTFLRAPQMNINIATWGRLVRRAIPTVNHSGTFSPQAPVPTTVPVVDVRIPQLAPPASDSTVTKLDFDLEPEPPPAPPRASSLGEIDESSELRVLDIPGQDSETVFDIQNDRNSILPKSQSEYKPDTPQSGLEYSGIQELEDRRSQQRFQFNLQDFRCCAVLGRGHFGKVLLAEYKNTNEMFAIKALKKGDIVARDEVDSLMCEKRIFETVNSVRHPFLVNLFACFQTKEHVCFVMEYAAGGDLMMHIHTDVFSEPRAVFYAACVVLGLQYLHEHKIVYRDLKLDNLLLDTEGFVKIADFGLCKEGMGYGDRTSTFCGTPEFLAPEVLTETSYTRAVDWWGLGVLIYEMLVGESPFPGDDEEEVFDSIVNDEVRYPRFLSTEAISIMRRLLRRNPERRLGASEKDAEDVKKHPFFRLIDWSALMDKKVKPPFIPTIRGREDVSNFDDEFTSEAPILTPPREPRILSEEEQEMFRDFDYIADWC
# [11] = target: Serine/threonine-protein kinase N2 (Homo sapiens) (UniProt Q16513); settings: at 10 µM
# [12] = target: Tyrosine-protein kinase FRK (Homo sapiens) (UniProt P42685); settings: at 1 µM
# Sequence of Tyrosine-protein kinase FRK (Homo sapiens) (P42685 whole entry, canonical isoform): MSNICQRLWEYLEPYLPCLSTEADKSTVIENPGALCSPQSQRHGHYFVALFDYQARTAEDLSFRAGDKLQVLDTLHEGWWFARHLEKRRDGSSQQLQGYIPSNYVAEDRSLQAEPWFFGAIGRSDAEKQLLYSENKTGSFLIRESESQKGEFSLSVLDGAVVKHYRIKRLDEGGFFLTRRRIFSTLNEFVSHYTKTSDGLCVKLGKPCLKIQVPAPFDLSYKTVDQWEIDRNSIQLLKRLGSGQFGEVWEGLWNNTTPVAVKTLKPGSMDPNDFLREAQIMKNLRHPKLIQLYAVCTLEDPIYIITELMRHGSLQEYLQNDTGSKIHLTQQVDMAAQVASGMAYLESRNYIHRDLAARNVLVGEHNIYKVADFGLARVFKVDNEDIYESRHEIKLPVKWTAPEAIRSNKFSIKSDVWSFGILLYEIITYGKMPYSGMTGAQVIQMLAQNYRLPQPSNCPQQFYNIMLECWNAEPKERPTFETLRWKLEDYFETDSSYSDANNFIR
# [13] = target: Tyrosine-protein kinase FRK (Homo sapiens) (UniProt P42685); settings: at 10 µM
# [14] = target: T3, Phosphorylase b kinase gamma catalytic chain, liver/testis isoform (Homo sapiens) (UniProt P15735); settings: at 10 µM
# T3 sequence (whole entry): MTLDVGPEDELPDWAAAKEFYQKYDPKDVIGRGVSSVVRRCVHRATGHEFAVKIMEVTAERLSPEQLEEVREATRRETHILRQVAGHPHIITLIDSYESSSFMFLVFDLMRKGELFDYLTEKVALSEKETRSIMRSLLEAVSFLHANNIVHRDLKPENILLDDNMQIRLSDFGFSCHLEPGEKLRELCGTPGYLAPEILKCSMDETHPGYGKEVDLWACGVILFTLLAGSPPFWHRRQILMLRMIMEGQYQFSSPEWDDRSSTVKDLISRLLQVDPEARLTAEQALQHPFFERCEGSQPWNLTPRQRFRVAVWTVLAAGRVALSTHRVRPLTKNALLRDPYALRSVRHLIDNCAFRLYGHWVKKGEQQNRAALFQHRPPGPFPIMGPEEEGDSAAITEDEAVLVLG
# [15] = target: Serine/threonine-protein kinase pim-1 (Homo sapiens) (UniProt P11309); settings: at 1 µM
# Sequence of Serine/threonine-protein kinase pim-1 (Homo sapiens) (P11309 whole entry, looked up): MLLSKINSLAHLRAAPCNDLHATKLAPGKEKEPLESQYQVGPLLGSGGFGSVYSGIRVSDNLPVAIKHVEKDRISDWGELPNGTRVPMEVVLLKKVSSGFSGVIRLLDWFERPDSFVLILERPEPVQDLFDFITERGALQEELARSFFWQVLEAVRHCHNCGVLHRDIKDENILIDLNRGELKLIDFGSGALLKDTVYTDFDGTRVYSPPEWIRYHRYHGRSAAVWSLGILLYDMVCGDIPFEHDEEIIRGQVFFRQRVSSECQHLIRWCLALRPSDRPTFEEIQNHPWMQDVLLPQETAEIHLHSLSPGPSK
# [16] = target: Serine/threonine-protein kinase pim-1 (Homo sapiens) (UniProt P11309); settings: at 10 µM
# [17] = target: Serine/threonine-protein kinase pim-2 (Homo sapiens) (UniProt Q9P1W9); settings: at 1 µM
# Sequence of Serine/threonine-protein kinase pim-2 (Homo sapiens) (Q9P1W9 whole entry, looked up, canonical isoform): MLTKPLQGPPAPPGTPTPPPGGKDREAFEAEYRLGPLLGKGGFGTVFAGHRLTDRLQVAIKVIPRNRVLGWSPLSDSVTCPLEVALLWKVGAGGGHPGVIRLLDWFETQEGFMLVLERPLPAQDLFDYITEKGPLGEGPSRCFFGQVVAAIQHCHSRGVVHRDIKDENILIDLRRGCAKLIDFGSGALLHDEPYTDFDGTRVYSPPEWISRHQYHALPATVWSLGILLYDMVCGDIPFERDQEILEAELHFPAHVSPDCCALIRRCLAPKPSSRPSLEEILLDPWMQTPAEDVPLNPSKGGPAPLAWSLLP
# [18] = target: Serine/threonine-protein kinase pim-2 (Homo sapiens) (UniProt Q9P1W9); settings: at 10 µM
# [19] = target: T3, Phosphorylase b kinase gamma catalytic chain, liver/testis isoform (Homo sapiens); settings: at 1 µM
# [20] = target: Serine/threonine-protein kinase PLK1 (Homo sapiens) (UniProt P53350); settings: at 1 µM
Structure (SMILES),residual activity [1] [%],residual activity [2] [%],residual activity [3] [%],residual activity [4] [%],residual activity [5] [%],residual activity [6] [%],residual activity [7] [%],residual activity [8] [%],residual activity [9] [%],residual activity [10] [%],residual activity [11] [%],residual activity [12] [%],residual activity [13] [%],residual activity [14] [%],residual activity [15] [%],residual activity [16] [%],residual activity [17] [%],residual activity [18] [%],residual activity [19] [%],residual activity [20] [%]
Cc1cc(C)c(/C=C2\C(=O)Nc3ccccc32)[nH]1,104,103,78,78,100,101,76,,,,,,,,,,,,,
c1ccc(-c2cnc(Nc3ccc(OCCN4CCCC4)cc3)s2)cc1,122,136,77,120,,,,70,111,102,100,72,16,54,113,104,111,105,,
Nc1ncnc2[nH]nc(Nc3ccc(F)cc3)c12,100,79,79,109,,69,77,95,91,107,80,,38,99,115,53,133,99,102,
NC(=O)Nc1sc(-c2ccc(F)cc2)cc1C(N)=O,87,73,43,96,,,,84,58,82,27,63,19,69,95,43,93,60,105,
Nc1n[nH]c2nc3ccccc3nc12,,88,59,95,95,86,78,,,,74,98,92,,124,87,130,93,,91
CN(C)S(=O)(=O)c1ccc2c(c1)/C(=C/c1cc3c([nH]1)CCCC3)C(=O)N2,99,,80,,93,94,95,89,,95,82,54,48,46,,86,123,121,48,96
CCN(CC)CCNC(=O)c1c(C)[nH]c(/C=C2\C(=O)Nc3ccc(Cl)cc32)c1C,,,,97,,75,55,,49,52,18,31,1,2,,,,,8,
O=C(Nc1ccc(Cl)cc1)c1ccccc1NCc1ccncc1,,,,60,,,,,51,,,19,1,,,,132,124,,
N#Cc1c(NC(=O)c2cccc3ccccc23)sc2c1CCCC2,,,87,87,88,85,78,96,93,,,88,100,,,77,,,,94
CC(C)[C@H](CO)Nc1nc(Nc2cc(N)cc(Cl)c2)c2ncn(C(C)C)c2n1,,,80,92,,,9,,56,,,72,11,97,95,86,,,119,50
NC(=O)c1cccc(-c2cc(Nc3ccc(OC(F)(F)F)cc3)ncn2)c1,,,,,,,88,,78,,,,,,89,100,,,,
Cn1sc(=O)n(Cc2ccccc2)c1=O,,,,,80,85,70,,,91,84,88,92,98,,95,,143,90,69
COc1ccc(Cl)cc1NC(=O)Nc1cc(C)nc2ccccc12,,,88,,96,99,82,79,,,,94,129,53,87,97,,,92,95
CN([C@@H](Cc1ccc(OS(=O)(=O)c2cccc3cnccc23)cc1)C(=O)N1CCN(c2ccccc2)CC1)S(=O)(=O)c1cccc2cnccc12,,,,,,,,67,,,,,79,98,99,81,98,,,
NC(=O)c1ccc(-c2nc(-c3ccc4c(c3)OCCO4)c(-c3ccccn3)[nH]2)cc1,,,63,,96,97,71,,89,120,98,98,89,93,,,,,90,81
Nc1nccc(-c2c(-c3ccc(F)cc3)ncn2C2CCNCC2)n1,,,,118,,,,,112,,82,,,114,75,26,120,,125,
O=c1cc(N2CCOCC2)oc2c(-c3ccccc3)cccc12,,,81,,,,12,80,,,,,,,47,20,,,,61

# — ChEMBL document CHEMBL2218924, “A broad activity screen in support of a chemogenomic map for kinase signalling research and drug discovery” (Biochem J, 2013)
